Source: PubChem BioAssay
The source made the active and inactive calls.

Tests used:
[1] = system: Human papillomavirus type 1a protein E7 (residues 44-93); test: small molecules binding HPV E7 44-93 – biochemical, small-molecule microarray, residues 44-93, 635 nm fluorescence, primary screen (AID 1108); settings: fluorescence 635 nm, higher = more signal;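 also: E7 fragment applied at 1 µg/mL in TBST for 1 h at 4 C; score combines spot fluorescence with its signal to noise ratio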
[2] = hepatitis C replication reporter changes, two-sided – Huh7 cells, luciferase reporter, HCV replication inhibitor project, primary screen (AID 1109); settings: Huh7 HCV replicon luciferase reporter, 48 h; higher = more signal;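 also: huh7 hepatoma cells harbouring a luciferase neomycin HCV replicon reporter; luciferase luminescence as measure of HCV replicon replication; test concentration not given here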
[3] = target: Left-right determination factor 2 (Homo sapiens) (UniProt O00292); test: small molecules binding LEFTY2 protein – biochemical, small-molecule microarray, 635 nm fluorescence scan, primary screen (AID 1110); settings: higher = more signal
Sequence of Left-right determination factor 2 (Homo sapiens) (O00292 whole entry, looked up): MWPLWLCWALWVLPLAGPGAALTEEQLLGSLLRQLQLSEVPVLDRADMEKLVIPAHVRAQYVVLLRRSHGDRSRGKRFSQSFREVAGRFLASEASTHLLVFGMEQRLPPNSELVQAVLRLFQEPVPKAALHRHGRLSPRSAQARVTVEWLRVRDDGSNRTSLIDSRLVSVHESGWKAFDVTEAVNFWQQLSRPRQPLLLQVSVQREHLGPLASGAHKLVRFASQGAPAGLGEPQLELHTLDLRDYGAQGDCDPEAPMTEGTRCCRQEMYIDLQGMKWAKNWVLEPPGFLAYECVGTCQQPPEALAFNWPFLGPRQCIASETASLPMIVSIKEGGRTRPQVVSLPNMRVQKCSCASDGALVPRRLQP

[4] = target: Calmodulin-1 (Homo sapiens) (UniProt P0DP23); test: small molecules binding calmodulin-1 with EGTA – biochemical, small-molecule microarray, Cy5-labelled CALM1, profiling panel (AID 1111); settings: Cy5-CALM1 binding fluorescence, higher = more signal;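 also: labelled calmodulin applied in Tris saline Tween buffer holding calcium plus EGTA and DTT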
[5] = target: Calmodulin-1 (Homo sapiens) (UniProt P0DP23); test: small molecules binding Ca-loaded calmodulin-1 – biochemical, small-molecule microarray, Cy5-labelled CALM1, plus calcium, artefact control for SMM control-protein annotation, profiling panel (AID 1112); settings: Cy5-CALM1 binding fluorescence, higher = more signal;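 also: score merges spot fluorescence with signal to noise from triplicate slides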
[6] = probe aWnt5a binding to arrayed compounds – biochemical, biotinylated probe, 635/667 nm fluorescence, primary screen (AID 1113); settings: small-molecule microarray, higher = more signal;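 also: score merges 667 nm fluorescence intensity with signal-to-noise per printed feature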
[7] = probe aShh binding to arrayed compounds – biochemical, biotinylated probe, 635/667 nm fluorescence, primary screen (AID 1114); settings: small-molecule microarray, higher = more signal;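 also: probe is biotin-labelled aShh protein from a stem cell growth factor screen; measures binding of labelled protein to compounds printed on the slide; score merges feature fluorescence at 667 nm with signal-to-noise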
[8] = probe aNog binding to arrayed compounds – biochemical, biotinylated probe, 635/667 nm fluorescence, primary screen (AID 1115); settings: small-molecule microarray, higher = more signal;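 also: probe is biotinylated aNog protein used at 0.15 µg/mL for 1 h at 4 C; z-score combines 667 nm fluorescence of each spot with its signal to noise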
[9] = target: Torsin-1A-interacting protein 1 (Homo sapiens) (UniProt Q5JTV8); test: compound microarray binding of lysate hLAP1 – cell lysate, small-molecule microarray, COS7 lysate, 635/667 nm fluorescence, primary screen (AID 1116); settings: 635 nm fluorescence, higher = more signal
Sequence of Torsin-1A-interacting protein 1 (Homo sapiens) (Q5JTV8 whole entry, looked up): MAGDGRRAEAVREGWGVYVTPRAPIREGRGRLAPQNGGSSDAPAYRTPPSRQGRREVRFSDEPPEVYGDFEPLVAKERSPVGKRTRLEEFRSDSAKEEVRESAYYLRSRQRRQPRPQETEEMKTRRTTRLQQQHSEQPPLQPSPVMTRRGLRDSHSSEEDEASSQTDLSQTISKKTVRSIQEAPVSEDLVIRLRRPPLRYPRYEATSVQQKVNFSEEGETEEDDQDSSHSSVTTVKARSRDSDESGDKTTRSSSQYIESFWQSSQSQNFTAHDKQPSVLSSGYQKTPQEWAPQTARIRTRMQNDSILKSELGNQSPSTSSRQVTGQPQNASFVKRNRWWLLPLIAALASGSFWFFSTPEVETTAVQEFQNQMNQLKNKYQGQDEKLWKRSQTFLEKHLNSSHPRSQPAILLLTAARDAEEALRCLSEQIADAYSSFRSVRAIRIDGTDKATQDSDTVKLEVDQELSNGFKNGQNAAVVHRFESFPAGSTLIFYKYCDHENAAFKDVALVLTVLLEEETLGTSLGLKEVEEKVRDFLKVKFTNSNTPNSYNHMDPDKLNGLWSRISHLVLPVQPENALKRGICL

[10] = target: Alpha-bungarotoxin (Bungarus multicinctus) (UniProt P60615); test: compounds binding labelled alpha-BTX control protein – biochemical, small-molecule microarray, Alexa647 label, 635/667 nm fluorescence, artefact control for SMM control protein annotation, profiling panel (AID 1117); settings: alpha-BTX-A647 binding fluorescence, higher = more signal
Sequence of Alpha-bungarotoxin (Bungarus multicinctus) (P60615 whole entry, looked up): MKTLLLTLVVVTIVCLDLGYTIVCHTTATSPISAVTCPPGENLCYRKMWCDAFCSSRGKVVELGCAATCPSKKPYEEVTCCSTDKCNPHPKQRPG

Albumin (Bos taurus) = Albumin (Bos taurus) (UniProt P02769); test: compounds binding labelled BSA control protein – biochemical, small-molecule microarray, Alexa647 label, 635/667 nm fluorescence, artefact control for SMM control protein annotation, profiling panel (AID 1118); settings: BSA-A647 binding, fluorescence 635 nm, higher = more signal;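 also: score merges 667 nm emission intensity and signal-to-noise per printed compound spot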
Sequence of Albumin (Bos taurus) (P02769 whole entry, looked up): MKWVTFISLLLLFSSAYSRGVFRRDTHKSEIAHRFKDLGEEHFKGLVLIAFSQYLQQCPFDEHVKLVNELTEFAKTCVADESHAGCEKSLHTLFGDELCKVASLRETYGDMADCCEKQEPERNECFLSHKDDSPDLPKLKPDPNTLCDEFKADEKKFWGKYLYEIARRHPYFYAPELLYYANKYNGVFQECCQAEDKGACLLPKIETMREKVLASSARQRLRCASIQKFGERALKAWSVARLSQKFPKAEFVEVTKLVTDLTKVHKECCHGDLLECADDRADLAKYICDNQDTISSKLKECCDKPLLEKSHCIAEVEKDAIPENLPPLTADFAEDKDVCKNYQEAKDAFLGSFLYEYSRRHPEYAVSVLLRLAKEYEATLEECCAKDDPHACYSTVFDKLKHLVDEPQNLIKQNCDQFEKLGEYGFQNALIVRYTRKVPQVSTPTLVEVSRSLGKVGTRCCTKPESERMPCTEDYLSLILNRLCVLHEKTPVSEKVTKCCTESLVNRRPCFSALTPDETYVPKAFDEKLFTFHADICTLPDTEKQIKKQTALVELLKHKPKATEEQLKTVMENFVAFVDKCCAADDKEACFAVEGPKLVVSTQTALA

[11] = probe aXIP binding to arrayed compounds – biochemical, NeuroSMM set, 635/667 nm fluorescence, primary screen (AID 1119); settings: small-molecule microarray, higher = more signal, called active from +8 up or from −8 down;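 also: probe is the protein aXip251-270 applied at 1 µg/mL to compound-printed slides; binding of probe to printed compounds measured as 667 nm fluorescence plus signal to noise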
[12] = probe aNOTCH3 binding on compound microarray – biochemical, small-molecule microarray, 635/667 nm fluorescence, primary screen (AID 1120); settings: higher = more signal;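 also: probe is a biotin-tagged antibody raised against NOTCH3 rather than NOTCH3 protein; score merges spot fluorescence near 667 nm with spot signal to noise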
[13] = probe aNOTCH2 binding on compound microarray – biochemical, small-molecule microarray, 635/667 nm fluorescence, primary screen (AID 1121); settings: higher = more signal;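 also: score merges feature fluorescence read at 667 nm with its signal to noise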
[14] = target: Carbonic anhydrase 2 (Homo sapiens) (UniProt P00918); test: compounds binding carbonic anhydrase 2 – biochemical, small-molecule microarray, Alexa647-labelled CAII, profiling panel (AID 1122); settings: CAII-A647 binding fluorescence, higher = more signal
[15] = COS7 lysate on small-molecule microarray, probe aHis, 635 nm (AID 1123); settings: COS7 cell lysate, fluorescence, higher = more signal;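 also: z-score combines 667nm fluorescence intensity with signal-to-noise per printed compound spot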
[16] = probe aLAP1 signal on lysate-treated microarray – cell lysate, small-molecule microarray, COS7 lysate, primary screen (AID 1124); settings: probe aLAP1, fluorescence, higher = more signal;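 also: lysate comes from COS7 cells expressing LAP1 and is applied at 0.3 µg/mL; score merges spot fluorescence near 667 nm with signal-to-noise over triplicate slides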
Sam68 (KHDRBS1) = test: compounds binding KHDRBS1 protein – biochemical, small-molecule microarray, 635 nm fluorescence, primary screen (AID 1125); settings: higher = more signal;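 also: score merges 667 nm channel intensity with signal to noise over triplicate slides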
[17] = system: Chordin-like protein 2 (CHRDL2); test: compounds binding chordin-like 2 – biochemical, small-molecule microarray, 635 nm fluorescence, primary screen (AID 1126); settings: fluorescence 635 nm, higher = more signal;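 also: printed compound slides probed with Chrdl2 protein at 4 µg/mL for 1 h at 4 C; score merges 667 nm emission intensity with signal to noise over three replicate slides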
[18] = target: Concanavalin-A (Canavalia ensiformis) (UniProt P02866); test: compounds binding concanavalin A lectin – biochemical, small-molecule microarray, Alexa647 label, 635 nm, artefact control for SMM control protein annotation, primary screen (AID 1127); settings: ConA-A647 binding fluorescence, higher = more signal;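 also: z combines 667 nm emission intensity with signal-to-noise across three replicate slides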
Sequence of Concanavalin-A (Canavalia ensiformis) (P02866 whole entry, looked up): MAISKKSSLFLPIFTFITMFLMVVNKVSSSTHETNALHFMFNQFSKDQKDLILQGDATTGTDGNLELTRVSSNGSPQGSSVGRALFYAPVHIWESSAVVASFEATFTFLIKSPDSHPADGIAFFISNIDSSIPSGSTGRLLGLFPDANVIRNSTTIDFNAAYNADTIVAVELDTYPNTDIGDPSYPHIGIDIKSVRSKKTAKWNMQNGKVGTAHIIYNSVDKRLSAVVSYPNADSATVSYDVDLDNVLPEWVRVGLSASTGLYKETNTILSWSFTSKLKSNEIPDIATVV

| SMILES | composite z-score [1] | z-score [2] | composite z-score [3] | composite z-score [4] | composite z-score [5] | composite z-score [6] | composite z-score [7] | composite z-score [8] | composite z-score [9] | composite z-score [10] | composite z-score (Albumin (Bos taurus)) | composite Z-score [11] | composite z-score [12] | composite z-score [13] | composite z-score [14] | composite z-score [15] | composite z-score [16] | composite z-score (Sam68 (KHDRBS1)) | composite z-score [17] | composite z-score [18] |
| --- | --- | --- | --- | --- | --- | --- | --- | --- | --- | --- | --- | --- | --- | --- | --- | --- | --- | --- | --- | --- |
| CCOC(=O)[C@H](Cc1ccccc1)NC(=O)CCC1CC(OC(=O)NCc2cccc3ccccc23)CC2(CCCC(COC(=O)NCc3ccc4c(c3)OCO4)O2)O1 (stereo not given in full) | 0.524 | 1.08 | 0.284 | -0.29 | -0.457 | -0.104 | 0.214 | -0.299 | 0.629 | -0.382 | 0.85 | 0.464 (inactive) | 0.0824 | -0.148 | 0.509 | 0.831 | 0.404 | 0.477 | -0.054 | 0.0672 |
| CC(C)=NOC(C)CN1CCCCc2nc(C)c(C)cc21 (stereo not given) | 0.103 | -0.594 | 0.576 | -0.254 | -0.66 | -0.113 | -0.0769 | -0.198 | 0.605 | -0.265 | 0.673 | 0.761 (inactive) | 0.169 | -0.0859 | 0.418 | 0.951 | 0.045 | 0.313 | 0.732 | 0.109 |
| CCN1C(=O)[C@H]2[C@H]3[C@H](O)[C@H](O)CC(=NNC(=O)OCc4ccccc4)[C@@H]3CC[C@H]2C1=O | -0.577 | 0.232 | -0.0089 | -0.0328 | -0.285 | -0.0405 | -0.0463 | -0.0879 | -0.399 | 0.645 | 0.489 | -0.45 (inactive) | -0.0647 | -0.14 | -0.289 | 0.917 | -0.314 | -0.327 | -0.0079 | 0.145 |
| C#CCCCON=C1[C@H]2CCn3c(=O)n([C@@H](CC)c4ccccc4)c(=O)n3[C@H]2[C@H](O)[C@@H]2O[C@H]12 | -0.194 | -3.43 | 0.0878 | -0.184 | -0.483 | -0.0799 | -0.0295 | -0.35 | -0.0356 | -0.151 | 0.0481 | -0.15 (inactive) | -0.0918 | -0.0745 | 0.59 | 0.219 | -0.131 | 0.113 | 0.0573 | 0.154 |
| CC(=O)OC[C@H]1O[C@H](CC=NOC(C)CN2CCCCc3nc(C)c(C)cc32)C=C[C@@H]1OC(C)=O (stereo not given in full) | 1.11 | -0.339 | 1.08 | -0.208 | -0.745 | 0.0044 | -0.179 | 0.0805 | 0.556 | 0.971 | 0.486 | -1.11 (inactive) | 0.678 | 0.0312 | 0.0236 | 0.511 | 0.333 | 1.31 | 1.33 | 0.902 |
| COC(=O)CC=C[C@@H](C)[C@@H](C=NOC[C@@H](O)COCc1ccco1)OC | 0.134 | 0.674 | 0.999 | -0.809 | -2.21 | -0.172 | -0.243 | -0.353 | 0.329 | -0.741 | -0.15 | -2 (inactive) | -0.262 | -0.14 | -0.134 | -0.452 | 0.0649 | -0.684 | 1.36 | -0.619 |
| CC1(C)O[C@H]2O[C@H]([C@H](O)CON=C3[C@H]4CCn5c(=O)n(-c6ccccc6)c(=O)n5[C@H]4[C@H](O)[C@@H]4O[C@H]34)[C@H](O)[C@H]2O1 | -1.32 | -0.0374 | 0.257 | 0.759 | 0.118 | -0.0748 | -0.501 | 0.222 | -0.144 | 0.168 | 0.661 | -0.171 (inactive) | -0.342 | -0.105 | -0.195 | -0.337 | -0.0336 | -0.773 | 0.19 | 0.444 |
| CC(CCN1CCCc2nc(C)c(C)cc21)=NO[C@H](C)c1cn([C@@H]2COC[C@H]2O)nn1 | 0.839 | 0.0504 | 0.831 | -0.253 | -0.718 | -0.0478 | 0.0611 | -0.158 | 0.695 | 0.102 | -0.392 | 0.37 (inactive) | 0.106 | -0.0741 | 0.25 | -0.205 | 0.58 | 1.32 | 0.854 | 0.351 |
| CC[C@@H](c1ccccc1)n1c(=O)n2n(c1=O)[C@H]1[C@H](O)[C@@H]3O[C@@H]3C(=NOCc3ccccc3)[C@H]1CC2 | 0.502 | -4.13 | 0.244 | 0.207 | -0.258 | -0.107 | -0.0146 | -0.0606 | -0.0058 | 0.919 | 0.536 | -0.558 (inactive) | 0.0306 | -0.203 | 0.178 | 0.423 | -0.502 | 0.0843 | 0.283 | 0.966 |
| CON=C(C)CCC(=O)OC[C@H]1O[C@H](C#Cc2ccccc2)C=C[C@@H]1Oc1ccc(C)cc1 | 0.247 | -3.53 | 0.395 | -0.118 | -0.545 | -0.0924 | -0.0709 | 0.0369 | 0.571 | 0.35 | 0.468 | -0.054 (inactive) | -0.0111 | -0.0751 | 0.263 | 0.661 | 0.232 | 0.626 | 0.479 | 0.491 |
| CO[C@@H]1COC(=O)CC=C[C@H](C)[C@H](OC)COC(=O)[C@@H]2CCCN2C(=O)CC=C[C@H]1C | -0.496 | -0.733 | 1.31 | -0.86 | -1.38 | -0.113 | 0.0328 | -0.195 | -0.041 | -0.324 | -0.568 | 0.598 (inactive) | -0.116 | -0.154 | -0.623 | -0.301 | 0.569 | 0.442 | 1.44 | -0.371 |
| CCc1cc2c(nc1CC)CCN(CCC(C)=NOC(C)CN1CCCCc3nc(C)c(C)cc31)C2 (stereo not given) | 1.38 | -4.08 | 0.772 | 0.499 | 0.455 | -0.0735 | 0.0639 | -0.1 | 0.272 | 0.946 | 0.0846 | 0.73 (inactive) | 0.0696 | -0.0194 | 0.467 | 1.64 | 0.304 | 1.28 | 0.911 | 1.17 |
